# Compound activity from PubChem BioAssay.
# The list is not random: actives were taken first. Their share in the collection is about 4.6%.
# tim10-1 inh: growth inhibitors of tim10-1 mutant yeast; hit rate 2.2% among 330,000; S. cerevisiae tim10-1 ts strain growth, BacTiter-Glo, 24 h; AID 463190; inhibition, % at 20 µM;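 active = inhibition of at least 40%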;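 note: mutant grown at 25 °C; 0% = DMSO wells with yeast and 100% = wells holding no yeast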
# SKKanGAS inh: SKKanGAS growth inhibition; inhibition, % at 7.5 µM; S. pyogenes SKKanGAS, kanamycin growth, BacTiter-Glo, 6 h; hit rate 1.3% among 300,000;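 active = mean replicate score, as percent of positive control median, at least 50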;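 note: strain carries kanamycin resistance gene driven by streptokinase promoter and grows in 40 µg/ml kanamycin; loss of luminescence reflects streptokinase promoter inhibition or plain growth inhibition; 0% = median of DMSO wells and 100% = positive control at its reference dose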
# TIM10 inh: inhibits growth of TIM10 yeast strain; inhibition, % at 10 µM; S. cerevisiae TIM10 strain growth, BacTiter-Glo luminescence, 24 h; hit rate 1.4% among 330,000; AID 463195;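 active = inhibition of 40% or more at the single tested concentration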;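 note: wild-type TIM10 isogenic control strain grown at permissive 25 °C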
# NALP3 yeast inh: NALP3 inhibition in yeast. Yeast reconstituted NLRP3/ASC/caspase-1, beta-gal luminescence, 24 h. AID 2825. hit rate 0.39% among 330,000. inhibition, % at 10 µM;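 active = inhibition of 50% or more; inactive = inhibition below 50%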;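 note: plate controls were induced DMSO wells for no effect and uninduced yeast grown without galactose for full effect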
# tim23-1 inh: growth inhibitors of tim23-1 mutant yeast; inhibition, % at 20 µM; S. cerevisiae tim23-1 growth, BacTiter-Glo luminescence, 24 h; hit rate 1.3% among 330,000;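 active = growth inhibition of the mutant yeast at or above 50%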;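 note: temperature-sensitive mutant grown at 25 °C; plate controls were DMSO-treated mutant yeast for no effect and medium wells lacking yeast for full effect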
# TIM10 conf: confirmation of TIM10 yeast growth inhibitors; shares compounds with TIM10 inh; S. cerevisiae tim10 strain growth, BacTiter-Glo luminescence, 24 h; inhibition, % at 10 µM; hit rate 63% among 4,600;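 active = inhibition of yeast growth at or above a set limit in either of two replicates at 10 µM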;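 note: this counterscreen used the strain with wild-type TIM10; 0% = yeast with DMSO and 100% = medium wells lacking yeast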
# * = called active by the depositor; x = not tested or not shown.
SMILES,tim10-1 inh,SKKanGAS inh,TIM10 inh,NALP3 yeast inh,tim23-1 inh,TIM10 conf
CC(C)CNC(=O)/C=C/C=C/CCCC/C=C/c1ccc2c(c1)OCO2,6,x,7,26,9,x
CCCn1cc(NC(=O)c2cc(-c3ccccc3)on2)cn1,28,-12,43*,47,41,41*
CCCCNC(=O)NCc1cnn(C)c1C,1,-8,6,9,5,x
NC(=S)N/N=C/c1ccccc1,-6,-4,3,1,-4,x
CCOc1ccccc1N1CCN(C(=O)c2cc(S(=O)(=O)N(C)C)ccc2N2CCCC2)CC1,14,x,18,11,15,x
Cc1ccc(C(=O)Cn2c(C(=O)/C=C/c3ccccc3)nc3ccccc32)cc1,38,-2,43*,-5,30,33*
Cc1ccccc1OCC(=O)Nc1ccccc1NC(=O)c1ccco1,-3,-4,-5,12,7,x
COc1cc(C(C)=O)ccc1OCC(O)CN1CCN(c2c(C)cccc2C)CC1 (centres undefined),-7,-1,97*,19,-2,10
COC(=O)C1C2C=CC3(CN(c4cccc(C)c4)C(=O)C13)O2 (centres undefined),11,-3,94*,8,4,-4
COc1ccc(-c2c(C)nn3c(N4CCN(Cc5ccccc5)CC4)cc(C)nc23)cc1OC,34,2,15,20,41,x
O=C(C1Cc2ccccc2CN1S(=O)(=O)c1cccs1)N1CCCCCC1 (centres undefined),33,-5,44*,-4,31,33*
Cc1cc(N=Cc2c(O)n(-c3ccc4c(c3)OCO4)c(=O)c3ccccc23)ccn1,26,-2,53*,19,25,36*
CC1CC(C)CN(C(=O)CCCn2c(=S)[nH]c3ccccc3c2=O)C1 (centres undefined),29,6,43*,17,42,19
COC(=O)c1cc2ccccc2c(-c2c(OC)c(C(=O)OC)cc3ccccc23)c1OC,30,12,44*,18,46,30*
Oc1c(Cl)cc(Cl)cc1/C=N/Nc1ncc(Br)cn1,12,16,-1,13,-4,x
Cc1ccc(S(=O)(=O)N2[C@@H](c3ccc(Br)cc3)C(C(=O)O)=CC[C@H]2c2cccs2)cc1,12,x,96*,22,12,5
Cc1cc(NC(=O)c2ccccc2)sc1C,38,9,52*,39,44,42*
O=C(c1cc(Cl)ccc1[N+](=O)[O-])n1cnc2ccccc21,35,-5,41*,-4,48,29
O=C1C(=C2SCCCS2)CC/C1=C\c1ccc(F)cc1,-28,16,42*,25,18,41*
Cc1ccc(NC(=O)c2cccs2)cc1[N+](=O)[O-],18,-6,45*,23,36,12
COc1ccc(N(CC(=O)Nc2cc(Cl)ccc2OC)S(=O)(=O)c2c(C)[nH]c(=O)[nH]c2=O)cc1,-8,10,44*,-1,0,-3
Cn1c(=O)c2c(-c3ccccc3)n3c4ccccc4ncc3c2n(C)c1=O,24,1,42*,18,17,-16
CCCCCn1c(CCNC(=O)c2cccs2)nc2ccccc21,38,3,41*,27,48,31
O=C(CCN1CCCCO1)N1CCCC(Nc2ccc(F)cc2)C1 (centres undefined),-12,-5,2,19,-4,x
Cn1c(SCc2ccc3c(c2)OCO3)nnc1-c1ccccc1,-3,-1,97*,24,30,11
SMILES,tim10-1 inh,SKKanGAS inh,TIM10 inh,NALP3 yeast inh,tim23-1 inh,TIM10 conf
Cc1ccc(C(=O)NC(=S)Nc2ccccc2C(F)(F)F)cc1,26,7,40*,21,28,12
O=C(N/N=C/c1ccccn1)c1cc(-c2ccc(Cl)cc2)nc2ccccc12,19,62*,47*,16,42,50*
CCc1cccc(CC)c1NC(=S)NCc1ccc2c(c1)OCO2,39,-10,41*,6,37,0
O=c1c2c3c(sc2ncn1/N=C/c1ccc([N+](=O)[O-])o1)CCCC3,-21,3,69*,35,-79,96*
Cc1cc(C)n(-c2nc(NC(C)(C)C)nc(NC(C)(C)C)n2)n1,35,111*,45*,-15,42,43*
COc1cccc(OC)c1C(=O)OCc1c(-c2ccccc2)ncc2ccccc12,11,x,14,5,25,x
C=CCOn1c(=O)c(-c2cc3ccccc3o2)[n+]([O-])c2ccccc21,19,8,18,20,28,x
O=c1c2ccccc2oc2cc(-c3ccc4cc[nH]c4c3)ccc12,3,x,6,-7,7,x
